In PubChem BioAssay (NCI):
Compounds without any hit were thinned out: in the full panel of roughly 79,000, 15% have a hit. Activity calls are given as the source filed them. Rule as the data show it: active = growth inhibition above about 70%; inactive = the rest.

Tests used:
[1] = NCI Yeast Anticancer Drug Screen. Data for the mec2-1 strain (AID 157); conditions: S. cerevisiae mec2-1 strain, active compounds read high
Method in brief: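 Readout is yeast growth inhibition, normalised to vehicle-treated controls, in the mec2-1 strain exposed to compound.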

[2] = NCI Yeast Anticancer Drug Screen. Data for the sgs1 mgt1 strain (AID 161);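 also: 0% = growth of cultures given vehicle only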; conditions: S. cerevisiae sgs1 mgt1 strain, active compounds read high
Method in brief: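 Percent growth inhibition was derived by comparing compound-exposed mutant yeast with vehicle-exposed cultures. The strain carries alterations in DNA damage repair.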

[3] = NCI Yeast Anticancer Drug Screen. Data for the CLN2oe strain (AID 163);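 also: 0% = growth of vehicle-only control cultures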; conditions: S. cerevisiae CLN2oe strain, active compounds read high
Method in brief: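 Values reflect how much compound exposure reduced yeast growth, referenced to vehicle-exposed cells. Assay organism is a strain with a defined genetic change affecting cell-cycle control.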

[4] = NCI Yeast Anticancer Drug Screen. Data for the cln2 rad14 strain (AID 165);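 also: 0% = growth equal to vehicle treated cultures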; conditions: S. cerevisiae cln2 rad14 strain, active compounds read high
Method in brief: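 Relative to vehicle controls, growth inhibition of compound-treated cln2 rad14 yeast was recorded.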

[5] = NCI Yeast Anticancer Drug Screen. Data for the bub3 strain (AID 167); conditions: S. cerevisiae bub3 mutant strain, active compounds read high
Method in brief: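 In this screen, a yeast mutant lacking normal mitotic checkpoint function is challenged with compound. Relative growth versus vehicle gives the inhibition value.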

[6] = NCI Yeast Anticancer Drug Screen. Data for the wt2 strain (AID 169);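 also: 0% = growth of vehicle-treated yeast cultures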; conditions: S. cerevisiae wt2 strain growth inhibition, active compounds read high
Method in brief: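 Values express reduction in yeast growth under compound treatment, referenced to vehicle-treated cells.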

[7] = NCI Yeast Anticancer Drug Screen. Data for the mlh1 strain (AID 171);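 also: 0% = growth of vehicle-treated control cultures of the same strain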; conditions: S. cerevisiae mlh1 strain growth inhibition, active compounds read high
Method in brief: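 Steps: expose the defined-mutant yeast strain to compound; expose a parallel culture to vehicle; measure growth; express compound effect as inhibition relative to the vehicle culture.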

[8] = NCI Yeast Anticancer Drug Screen. Data for the sgs1 strain (AID 173);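 also: 0% = growth of vehicle-only control cultures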; conditions: S. cerevisiae sgs1 mutant, active compounds read high
Method in brief: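 Treat defined-mutant yeast with compound; measure growth; calculate inhibition relative to vehicle-treated cells.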

[9] = NCI Yeast Anticancer Drug Screen. Data for the mlh1 rad18 strain (AID 175); conditions: S. cerevisiae mlh1 rad18 strain growth inhibition, active compounds read high
Method in brief: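 Test agents were incubated with a yeast strain of defined genotype (DNA damage repair defect). Inhibition of growth was derived by comparison with vehicle-exposed cultures.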

[10] = NCI Yeast Anticancer Drug Screen. Data for the rad18 strain (AID 177); conditions: S. cerevisiae rad18 mutant growth inhibition, active compounds read high
Method in brief: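 A genetically defined yeast mutant impaired in DNA damage repair was treated with test compounds, then its growth was measured against cultures receiving vehicle alone.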

[11] = NCI Yeast Anticancer Drug Screen. Data for the wt1 strain (AID 149);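 also: 0% = growth of vehicle-treated wt1 cultures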; conditions: S. cerevisiae wt1 strain (SPY 50644) growth inhibition, active compounds read high
Method in brief: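 wt1 strain grown with compound or vehicle; inhibition taken from the growth difference.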

[12] = NCI Yeast Anticancer Drug Screen. Data for the rad50EPP+ strain (AID 151);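 also: 0% = growth of vehicle-treated control cultures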; conditions: S. cerevisiae rad50 mutant strain, active compounds read high
Method in brief: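 Exposing the rad50EPP+ strain to each compound, growth was compared with vehicle-only cultures to give inhibition.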

[13] = NCI Yeast Anticancer Drug Screen. Data for the mgt1 strain (AID 153); conditions: S. cerevisiae mgt1 mutant growth inhibition, active compounds read high
Method in brief: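 Genetically defined yeast (mgt1) treated with compound; inhibition of growth expressed against vehicle-treated controls.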

[14] = NCI Yeast Anticancer Drug Screen. Data for the rad50 strain (AID 155);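 also: 0% = growth of vehicle-only cultures of the same strain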; conditions: S. cerevisiae rad50 strain growth inhibition, active compounds read high
Method in brief: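 DNA repair mutant yeast, compound exposure, growth read-out; inhibition is taken relative to vehicle.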

[15] = NCI Yeast Anticancer Drug Screen. Data for the rad14 strain (AID 159);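 also: 0% = growth of vehicle-treated control cultures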; conditions: S. cerevisiae rad14 strain growth inhibition, active compounds read high
Method in brief: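 DNA repair-defective yeast, compound-exposed; % growth inhibition derived by comparison with vehicle-treated controls.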

[16] = at 5.0 µM (retest, dose inferred, filed as 0.5)
[17] = at 50.0 µM (retest, dose inferred, filed as 5.0)

Measured: growth inhibition

O=C(O)C1C2CCC(C2)C1c1ccccc1 (stereo unspecified)
inactive: [1]; at 100.0 µM 31% | [2]; [16] -2% | [2]; [17] 8% | [2]; at 50.0 µM 10.2% | [3]; at 1.2 µM -7% | [3]; at 3.7 µM -10% | [3]; at 11.0 µM -6% | [3]; at 33.0 µM -1% | [3]; at 100.0 µM 18% | [4]; [16] -6% | [4]; [17] 8% | [4]; at 50.0 µM 11% | [5]; at 1.2 µM -1% | [5]; at 3.7 µM 11% | [5]; [16] 29% | [5]; at 11.0 µM 36% | [6]; at 1.2 µM -1% | [6]; at 3.7 µM 7% | [6]; at 11.0 µM -3% | [6]; at 33.0 µM 0% | [6]; at 100.0 µM 37% | [7]; at 1.2 µM -2% | [7]; at 3.7 µM -2% | [7]; at 11.0 µM -1% | [7]; at 33.0 µM -2% | [7]; at 100.0 µM 31% | [8]; at 1.2 µM -2% | [8]; at 3.7 µM 0% | [8]; at 11.0 µM 3% | [8]; at 33.0 µM 15% | [8]; at 100.0 µM 66% | [9]; [16] -1% | [9]; [17] 6% | [9]; at 50.0 µM 20.1% | [10]; at 1.2 µM 0% | [10]; at 3.7 µM -1% | [10]; at 11.0 µM -5% | [10]; at 33.0 µM 1% | [10]; at 100.0 µM 47%
active: [5]; at 33.0 µM 77% | [5]; [17] 90% | [5]; at 50.0 µM 95% | [5]; at 100.0 µM 94%

Oc1cccc2nc3ccccc3nc12
inactive: [11]; at 1.2 µM -55% | [11]; at 3.7 µM -46% | [11]; at 11.0 µM -30% | [11]; at 33.0 µM 1% | [12]; at 1.2 µM -47% | [12]; at 3.7 µM -31% | [12]; at 11.0 µM 6% | [12]; at 33.0 µM 63% | [13]; at 1.2 µM -22% | [13]; at 3.7 µM -14% | [13]; at 11.0 µM 6% | [13]; at 33.0 µM 20% | [14]; at 1.2 µM -4% | [14]; at 3.7 µM -8% | [14]; [16] -14% | [14]; at 11.0 µM 5% | [14]; at 33.0 µM 54% | [14]; at 50.0 µM 65.4% | [1]; at 1.2 µM -48% | [1]; at 3.7 µM -44% | [1]; [16] 9% | [1]; at 11.0 µM -33% | [1]; at 33.0 µM 24% | [1]; [17] 47% | [1]; at 50.0 µM 68.5% | [15]; at 1.2 µM -31% | [15]; at 3.7 µM -32% | [15]; at 11.0 µM -27% | [15]; at 33.0 µM 19% | [2]; [16] -4% | [2]; [17] 29% | [2]; at 50.0 µM 21% | [3]; at 1.2 µM -27% | [3]; at 3.7 µM -14% | [3]; at 11.0 µM -22% | [3]; at 33.0 µM 6% | [4]; [16] 1% | [4]; [17] 13% | [4]; at 50.0 µM 35.4% | [5]; at 1.2 µM -31% | [5]; at 3.7 µM -28% | [5]; [16] -3% | [5]; at 11.0 µM -16% | [5]; at 33.0 µM -4% | [5]; [17] 35% | [5]; at 50.0 µM 47.2% | [6]; at 1.2 µM -48% | [6]; at 3.7 µM -44% | [6]; at 11.0 µM -39% | [6]; at 33.0 µM -9% | [7]; at 1.2 µM -58% | [7]; at 3.7 µM -33% | [7]; at 11.0 µM -27% | [7]; at 33.0 µM 12% | [8]; at 1.2 µM -43% | [8]; at 3.7 µM -44% | [8]; at 11.0 µM -41% | [8]; at 33.0 µM -18% | [9]; [16] -41% | [9]; [17] 58% | [9]; at 50.0 µM 64.5% | [10]; at 1.2 µM -29% | [10]; at 3.7 µM -26% | [10]; at 11.0 µM -14% | [10]; at 33.0 µM 27%
active: [11]; at 100.0 µM 88% | [12]; at 100.0 µM 96% | [13]; at 100.0 µM 91% | [14]; [17] 73% | [14]; at 100.0 µM 95% | [1]; at 100.0 µM 94% | [15]; at 100.0 µM 92% | [3]; at 100.0 µM 93% | [5]; at 100.0 µM 94% | [6]; at 100.0 µM 75% | [7]; at 100.0 µM 92% | [8]; at 100.0 µM 86% | [10]; at 100.0 µM 93%
